Screening data (PubChem)
G9a inh: qHTS Assay for Inhibitors of Histone Lysine Methyltransferase G9a; G9a H3K9 monomethylation, AlphaScreen, 2 h; hit rate 8.8% among 350,000; Potency, µM (titrated, usually from 102 µM), inactives show top-dose activity, negative = inhibition, hits mostly inhibitors; further: on the % scale 0 is the no-effect control and ±100 the full control effect; nearly all actives have a fitted effect of over 75% in size
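Using a bead-based AlphaScreen, monomethylated H3K9 product from 2 h room-temperature reactions (G9a 20 nM, peptide 500 nM, SAM 20 uM) was detected with 0.5 ug/mL rabbit anti-H3K9me1 antibody.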
JMJD2A Tudor: qHTS Assay for Inhibitors of JMJD2A-Tudor Domain. AID 504339, 2011. Potency, µM (series often up to 114 µM), for the others: at the top dose activity change, negative = inhibition, hits mostly inhibitors. hit rate 4.4% among 390,000. AlphaScreen JMJD2A-Tudor / H3K4me3 peptide binding; further: on the % scale 0 is the no-effect control and ±100 the full control effect; nearly all actives have a fitted effect of over 50% in size
L3MBTL1 inh: qHTS Assay for the Inhibitors of L3MBTL1; Potency, µM (titrated, usually from 57.1 µM), without a hit: at the top dose activity, negative = inhibition, usual class: inhibitors; AID 485360, 2010; hit rate 0.66% among 230,000; AlphaScreen L3MBTL1–H3K9me1 peptide binding; further: on the % scale 0 is the no-effect control and ±100 the full control effect; nearly all actives have a fitted effect of over 60% in size
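Read-out is AlphaScreen signal from streptavidin donor and nickel chelate acceptor beads (10 ug/mL final each) bridging L3MBTL1 (50 nM) and biotinylated K9-monomethylated H3(1-15) peptide (75 nM), after 30 min compound exposure at room temperature.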
BAZ2B inh: qHTS Assay for Inhibitors of BAZ2B | AID 504333, 2011 | Bromodomain adjacent to zinc finger domain protein 2B (Homo sapiens), Q9UIF8 | hit rate 4.4% among 360,000 | Potency, µM (titrated, usually from 114 µM), for the others: at the top dose activity change, negative = inhibition, hits mostly inhibitors | AlphaScreen BAZ2B-H3K14Ac peptide displacement; further: on the % scale 0 is the no-effect control and ±100 the full control effect; nearly all actives have a fitted effect of over 60% in size
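Multi-concentration screen (max 110 uM) measuring displacement of acetylated histone H3 peptide from BAZ2B by AlphaScreen, using 50 nM protein, 50 nM peptide and 10 ug/mL streptavidin donor plus Ni-chelate acceptor beads.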
HP1b binding inh: HTS for Inhibitors of HP1-beta Chromodomain Interactions with Methylated Histone Tails; Potency, µM (highest dose often 114 µM), for inactives: top-dose activity change, negative = inhibition, usual class: inhibitors; hit rate 0.56% among 390,000; AlphaScreen HP1-beta / biotin-H3K9me3 peptide binding; further: nearly all actives have a fitted effect of over 70% in size
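HP1-beta protein (50 nM final) preincubated 30 min at room temperature with biotinylated H3(1-18)K9me3 peptide (50 nM) in PBS pH 7.4, 0.01% Tween-20, then compound added for 30 min. AlphaScreen streptavidin donor/nickel chelate acceptor beads (10 ug/mL final), 30 min dark, luminescence read.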
GLS inhibitor: qHTS for Inhibitors of Glutaminase (GLS). Glutaminase kidney isoform, mitochondrial (Homo sapiens), O94925. GLS enzymatic activity, qHTS titration. Potency, µM (titrated, usually from 45.5 µM), for inactives: top-dose activity change, negative = inhibition, most hits filed as inhibitors. hit rate 0.21% among 410,000; further: on the % scale 0 is the no-effect control and ±100 the full control effect
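Enzyme dispensed in phosphate buffer (45 mM, pH 8.2, 0.02% Tween-20), compounds pinned in, then 1 mM L-glutamine solution and the glutamate oxidase–HRP–Amplex Red mix added; fluorescence read immediately and again after 30 min at room temperature.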
An asterisk follows results filed as active; ? = inconclusive; · = not tested or not shown; [ ] = remark or other dose. Hits are enriched below; roughly 10% of the tested compounds scored in any of these assays. The call rests on the fitted dose curve; in most records, active means well fitted curve in the direction sought with a large enough effect; inconclusive means small, poorly fitted or top-dose-only effect, or another doubt; inactive means no such curve, though single readings can be large; an effect the other way counts as inactive or inconclusive. Potency means the concentration at half of the fitted maximal effect.

SMILES	G9a inh	JMJD2A Tudor	L3MBTL1 inh	BAZ2B inh	HP1b binding inh	GLS inhibitor
CCn1c(=O)c(NC(=O)c2ccccc2)c2n(c1=S)CCCCC2	-9%[59 µM]	-5%	·	2%	22%	1%
CC(=O)OCC1=C(C(=O)O)N2C(=O)[C@@H](NC(=O)CSc3ccncc3)[C@@H]2SC1	2%[12.7 µM]	·	·	·	·	-1%
CCCC(c1nnnn1Cc1cccs1)N1CCN(c2ccc(OC)cc2)CC1 (stereo not given)	18µM*	?	-20%	45µM*	?	37%
O=C(c1ccco1)N1CCN(C(=O)c2cccc3c2C(=O)N(Cc2cccnc2)C3)CC1	?	-13%	·	23%	26%	1%
O=c1ccc(-c2n[nH]c(=S)n2-c2ccc(F)c(Cl)c2)n[nH]1	3.2µM*	35µM*	1%	?	16%	0%
COc1cc(C(=O)NCCNC(=O)c2cc(OC)c(C)c(OC)c2)cc(OC)c1C	32µM*	-3%	·	-11%	23%	6%
Cc1cc2c(s1)c1cnn(Cc3ccc(Br)cc3F)c(=O)c1n2C	·	-22%	·	·	·	·
CCOCCCNCC(=O)N1CCN(S(=O)(=O)c2ccc(C)cc2)CC1	4.5µM*	4µM*	3%	79µM*	-38%	-19%
O=c1[nH]c2ccccc2c2oc(CCl)nc12	35µM*	-15%	-3%	-18%	13%	13%
COc1ccccc1CNc1nc(-c2ccco2)nn1C(=O)c1ccccc1[N+](=O)[O-]	11µM*	?	·	?	-1%	-3%
O=C(NN=Cc1ccc2c(c1)OCO2)NN=Cc1ccc2c(c1)OCO2	·	-13%	·	·	-2%	15%
O=C1c2cccc3cccc(c23)C(=O)N1CCCc1n[nH]c(=S)n1-c1ccccc1	4µM*	13µM*	6%	-5%	13%	4µM*
O=C(Nc1cccc(C(=O)N2CCN(c3cccc(Cl)c3)CC2)c1)c1nsc2ccccc12	-4%[59 µM]	-21%	·	-1%	14%[57 µM]	3%
CCOc1ccc(NC(=O)C(c2ccccn2)N(C(=O)CCl)c2ccc(OC)cc2)cc1 (stereo not given)	2µM*	89µM*	-10%	?	-27%	11%
COc1ccc(-c2cc(C(=O)NCCc3ccc(OC)c(OC)c3)c3ccccc3n2)cc1	4%[59 µM]	-13%	·	-2%	19%	0%
CNc1ncnc(Sc2ccc(Cl)cc2)c1[N+](=O)[O-]	·	-7%	1%	-8%	14%	-13%
NC(=S)NNc1cccc2cccnc12	18µM*	10µM*	?	25µM*	-16%	?
O=C(c1ccccc1)C1C(c2ccccc2)C1[N+](=O)[O-] (stereo not given)	58%	27%	8%	3%	46%	29%
COc1ccc(-c2cc(-c3ccc(Cl)cc3)c(C#N)c(SCC(=O)O)n2)cc1	?	79µM*	?	?	?	?
COc1cc(C2C(C(C)=O)=C(O)C(=O)N2Cc2ccccc2)ccc1O (stereo not given)	45µM*	17%	·	-23%	22%	52%
CC(=O)Nc1ccc(CN2CCCN(C)CC2)cc1	20µM*	22µM*	0%	?	?	6%
Cc1cccc(C(=O)NNC(=O)/C=C/C(=O)O)c1	35µM*	-19%	·	-1%	47%	13%
Cc1ccc(-c2nc(CS(=O)(=O)CC(=O)N3CCN(c4ccccc4)CC3)c(C)o2)cc1	-38%[59 µM]	?	·	56µM*	3%	6%
Cc1cc(OCC(=O)Nc2sc3c(c2C#N)CCC(C)C3)ccc1Cl (stereo not given)	10%[59 µM]	-13%	·	4%	34%	-1%
CCC(=O)NC1=C(Cl)C(=O)C(NC(=O)CC)=C(Cl)C1=O	0.25µM*	4µM*	-22%	45µM*	4µM*	?
SMILES	G9a inh	JMJD2A Tudor	L3MBTL1 inh	BAZ2B inh	HP1b binding inh	GLS inhibitor
COc1ccccc1N1CCN(/N=C/C=C/c2ccccc2[N+](=O)[O-])CC1	11µM*	20µM*	?	11µM*	?	-5%
CC1CN(C(=O)N2c3ccccc3Sc3ccccc32)CC(C)O1 (stereo not given)	-42%[59 µM]	-13%	-9%	89µM*	16%	-4%
Cc1ccccc1-c1cncnc1NCc1cccnc1	-6%[0.501 µM]	·	·	·	·	·
CC1(C)Nc2ccc(O)cc2-c2c1ssc2=S	8.9µM*	40µM*	?	45µM*	50µM*	21%
CCOc1ccc(CCNC(=O)c2ccc3c(c2)NC(=O)C2CCCN32)cc1OCC (stereo not given)	·	·	-2%	-6%	·	·
O=C(NNC1=C(C(=O)C(F)(F)F)CCC1)c1cccnc1	14%	-16%	-4%	-22%	22%	0%
COc1ccc(Br)cc1/C=N/N1CCN(Cc2ccccc2Cl)CC1	11%[0.501 µM]	40µM*	8%[2.29 µM]	?	-26%	-4%
CCC(CC)c1nnc(NC(=O)CCN2C(=O)c3ccccc3C2=O)s1	-1%	-13%	-3%	-3%	22%	-3%
O=[N+]([O-])c1cccnc1Sc1ccc(Br)cc1	·	56µM*	·	·	?	-2%
O=C(c1ccc2c3c(cccc13)CC2)C1CCCN(Cc2cccnc2)C1 (stereo not given)	·	?	-8%	45µM*	-3%[57 µM]	-23%
CCCOC(=O)CCCN1C(=O)/C(=C2\SC(=S)N(CCCC(=O)OCCC)C2=O)SC1=S	1.1µM*	?	-4%	3.2µM*	?	-12%
C/C(CCc1oc2ccc(Cl)cc2c1-c1ccc(C)o1)=N\O	?	89µM*	52%	?	?	24%
S=c1[nH]nc(COc2ccccc2)n1/N=C/c1ccc(Cl)c(Cl)c1	13µM*	?	·	-15%	?	-1%
Oc1ccc2c(ccc3[nH]cnc32)c1	50µM*	-8%	3%	-28%	20%	21%
Cc1ccc(N2CC(C)Cn3c2nc2c3c(=O)n(Cc3cccc(Cl)c3)c(=O)n2C)cc1 (stereo not given)	-41%[59 µM]	10%	·	4%	48%	1%
